PAFAH1B3 FP inh: blocks human PAF acetylhydrolase 1B catalytic subunit 3; recombinant PAFAH1B3, FP-rhodamine probe, fluorescence polarization; inhibition, % at 3.39 µM; Q15102; actives 0.28% (n = 340,000);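 active means inhibition above the screen-wide average of all tested compounds plus 3 SD, cut at about 25% in these data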
Target sequence (Q15102 whole entry, looked up): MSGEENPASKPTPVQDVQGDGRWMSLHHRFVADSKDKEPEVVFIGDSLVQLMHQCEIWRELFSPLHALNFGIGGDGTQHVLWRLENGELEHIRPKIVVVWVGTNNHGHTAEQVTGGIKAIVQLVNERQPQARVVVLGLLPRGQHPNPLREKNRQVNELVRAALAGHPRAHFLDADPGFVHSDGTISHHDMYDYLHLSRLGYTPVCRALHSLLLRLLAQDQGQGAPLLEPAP
Rin1-Abl PPI inh: blocks binding of human Rin1 to Abl; TR-FRET Rin1/Abl binding, biochemical; inhibition, % at 7.35 µM; actives 0.4% (n = 360,000); in the data active means inhibition above about 5%, passing the limit was not always enough
pPAFAH FP inh: inhibitors of human plasma PAF acetylhydrolase (pPAFAH). Q13093. recombinant pPAFAH, FP-rhodamine probe fluorescence polarization. inhibition, % at 3.39 µM. actives 1.5% (n = 330,000). AID 463082;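 active means inhibition above the mean inhibition across the screen plus 3 SD, cut at about 25% in these data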;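 further: inhibitors block binding of the rhodamine activity-based probe so polarization drops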
PAFAH1B2 inh: inhibitors of human PAFAH1B2 | AID 492953 | actives 1.2% (n = 340,000) | recombinant PAFAH1B2, FP-rhodamine activity probe, fluorescence polarization | inhibition, % at 3.39 µM | P68402;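 active means inhibition above the mean of all tested compounds plus 3 SD, cut at about 24% in these data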
Target sequence (P68402 whole entry, looked up): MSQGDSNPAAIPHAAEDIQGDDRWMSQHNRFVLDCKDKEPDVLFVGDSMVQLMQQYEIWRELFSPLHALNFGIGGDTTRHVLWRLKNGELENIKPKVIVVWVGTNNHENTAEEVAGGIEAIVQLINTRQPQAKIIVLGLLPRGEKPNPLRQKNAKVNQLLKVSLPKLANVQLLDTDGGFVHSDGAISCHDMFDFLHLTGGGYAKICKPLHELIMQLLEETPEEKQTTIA
PAFAH2 inh: inhibitors of human PAFAH2; Q99487; recombinant PAFAH2, FP-rhodamine activity probe, fluorescence polarization; inhibition, % at 3.39 µM; actives 0.99% (n = 340,000); AID 492956;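 active means inhibition above the mean over all tested compounds plus 3 SD, cut at about 30% in these data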;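 further: inhibitors block probe labeling of enzyme so polarization drops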
E coli Lon inh: inhibits E. coli Lon protease; P0A9M0; purified E. coli Lon protease, fluorescence polarization; inhibition, % at 7.94 µM; actives 0.42% (n = 360,000); AID 602123; in the data active means inhibition above about 13%, passing the limit was not always enough
pPAFAH FP conf: pPAFAH (human) inhibition, confirmed. shares compounds with pPAFAH FP inh. inhibition, % at 3.39 µM. recombinant pPAFAH, FP-Rh probe fluorescence polarization. actives 72% (n = 2,300);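 active means mean inhibition of the triplicate above the hit cutoff set for the earlier primary screen, cut at about 25% in these data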
Rin1 Abl conf: confirmation of inhibitors of human Rin1-Abl interaction. actives 49% (n = 1,300). TR-FRET Rin1-Abl binding, purified proteins. AID 602124. shares compounds with Rin1-Abl PPI inh. inhibition, % at 7.35 µM
GFP quencher: GFP fluorescence interference artifact; shares compounds with Rin1-Abl PPI inh; inhibitors/quenchers counterscreen; inhibition, % at 6.75 µM; actives 8.5% (n = 1,300); AID 602125;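 further: ABL1-eGFP fusion protein alone without its partner RIN1-SBP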
GFP quench dose: GFP fluorescence interference dose response | shares compounds with Rin1-Abl PPI inh | GFP fluorescence interference/quenching counterscreen | 230 tested, under 10 active | IC50, µM | AID 602182; call rule not given here;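 further: ABL1-eGFP fusion protein alone without its RIN1 binding partner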
Hits are given with their value; n = inactive; x = no result given. Most compounds without a hit are left out; they make up all but 3.1% or so of the library. Unless noted, no stated cut-off is given here; in the data, active means inhibition above about 6.5%; inactive means the rest.

SMILES | PAFAH1B3 FP inh | Rin1-Abl PPI inh | pPAFAH FP inh | PAFAH1B2 inh | PAFAH2 inh | E coli Lon inh | pPAFAH FP conf | Rin1 Abl conf | GFP quencher | others
O=C(O)CC(CCc1ccccc1)OC1OC(CO)C(O)C(O)C1O (configuration not stated) | n | 30 | 74 | n | 39 | n | 34 | 26 | n | GFP quench dose=n
O=C1/C(=C/C=C/c2ccco2)SC(=S)N1NS(=O)(=O)c1ccccc1 | 45 | 13 | 74 | 32 | 67 | n | 69 | n | 26
C=C1c2cccc(O)c2C(O)=C2C(=O)[C@]3(O)C(O)=C(C(N)=O)C(=O)[C@@H](N(C)C)[C@@H]3[C@@H](O)[C@H]12 | n | 23 | 95 | n | n | n | n | 17 | 12
Cc1cc2c(N)cccc2nn1 | 33 | 12 | 73 | 26 | 38 | n | n | n | n
Oc1ccc(/C=N/Nc2ccnc3cc(Cl)ccc23)cc1O | 54 | 11 | 36 | 25 | n | n | 45 | n | n
CC1CCN(S(=O)(=O)c2cc(C(=O)Nc3ccccn3)ccc2Br)CC1 | n | n | n | n | n | n | x | x | x
COc1ccc(NS(=O)(=O)c2ccc3c(c2)[C@H]2C=CC[C@H]2[C@@H](c2ccc(C(=O)O)cc2)N3)cc1 | 46 | 9.2 | 74 | 31 | 68 | n | 66 | 9.5 | 17
O=C(CCN1C(=O)/C(=C\c2ccco2)SC1=S)Nc1ccc(C(=O)O)c(O)c1 | n | 10 | 49 | n | n | n | n | n | 7.3
COC(=O)c1cc(O)cc(OC)c1Oc1cc(C)cc(O)c1C(=O)O | n | 20 | 35 | n | n | n | n | 21 | n | GFP quench dose=n
Oc1ccc(/C=N/Nc2ccnc3cc(Cl)ccc23)c(O)c1O | 48 | 24 | 44 | 37 | 35 | n | 57 | 26 | 7.5
CCOC(=O)N1CCC(N2C(=O)c3ccccc3C2Nc2cc(OC)c(OC)c(OC)c2)CC1 (configuration not stated) | n | n | n | n | n | n | x | x | x
O=C(Cc1ccccc1F)Nc1ccc(SC(F)F)cc1 | n | n | n | n | n | n | x | x | x
COc1ccc2[nH]c(C(=O)O)c(CCN3C(=O)c4ccc(C(=O)O)cc4C3=O)c2c1 | n | n | n | n | n | n | x | x | x
Cc1ccc(S(=O)(=O)N/N=C/c2cccc([N+](=O)[O-])c2)cc1 | n | n | n | n | n | n | x | x | x
Cc1ccc(S(=O)(=O)NCC(=O)OCC(=O)c2ccc(Cl)s2)cc1 | n | n | n | n | n | n | x | x | x
N#Cc1cc2c(nc1SCC(N)=O)CCCCC2 | n | n | n | n | n | n | x | x | x
O=C(COC(=O)c1cccc(-n2cnnn2)c1)c1ccccc1 | n | n | n | n | n | n | x | x | x
O=C(Nc1ccc(Oc2ccccc2)cc1)C1CCN(c2c3c(nc4ncnn24)CCC3)CC1 | n | 6.0 | 76 | n | n | n | 75 | 12 | n
O=C(c1cc2ccccc2oc1=O)N(Cc1ccccc1F)C1CCS(=O)(=O)C1 (configuration not stated) | n | n | n | n | n | n | x | x | x
O=c1c(O)c(-c2ccc(O)c(O)c2)oc2cc(O)cc(O)c12 | 53 | 24 | 53 | 29 | n | n | 82 | 16 | n
Cc1[nH]n(C(N)=S)c(=O)c1N=Nc1cccc([N+](=O)[O-])c1C | n | n | n | n | n | n | x | x | x
CCOc1ccc(C(=O)COC(=O)c2cc(=O)[nH]c3ccccc23)cc1 | n | n | n | n | n | n | x | x | x
CC(C(=O)O)N1C(=O)/C(=C/C=C/c2ccco2)SC1=S (configuration not stated) | 26 | 13 | 76 | n | 50 | n | 46 | 9.7 | 20
Oc1ccccc1C=NNC(=S)NC1CC2C=CC1C2 (configuration not stated) | x | n | x | x | x | n | x | x | x

Bioassay records deposited in PubChem by The Scripps Research Institute Molecular Screening Center.
